ChEMBL document CHEMBL1961873, “Compounds: GSK PKIS; Assays: Nanosyn kinase panel” (2012)

Tests used:
[1] = target: T1, Ephrin type-B receptor 2 (Homo sapiens) (UniProt P29323); settings: at 1 µM
T1 sequence (whole entry): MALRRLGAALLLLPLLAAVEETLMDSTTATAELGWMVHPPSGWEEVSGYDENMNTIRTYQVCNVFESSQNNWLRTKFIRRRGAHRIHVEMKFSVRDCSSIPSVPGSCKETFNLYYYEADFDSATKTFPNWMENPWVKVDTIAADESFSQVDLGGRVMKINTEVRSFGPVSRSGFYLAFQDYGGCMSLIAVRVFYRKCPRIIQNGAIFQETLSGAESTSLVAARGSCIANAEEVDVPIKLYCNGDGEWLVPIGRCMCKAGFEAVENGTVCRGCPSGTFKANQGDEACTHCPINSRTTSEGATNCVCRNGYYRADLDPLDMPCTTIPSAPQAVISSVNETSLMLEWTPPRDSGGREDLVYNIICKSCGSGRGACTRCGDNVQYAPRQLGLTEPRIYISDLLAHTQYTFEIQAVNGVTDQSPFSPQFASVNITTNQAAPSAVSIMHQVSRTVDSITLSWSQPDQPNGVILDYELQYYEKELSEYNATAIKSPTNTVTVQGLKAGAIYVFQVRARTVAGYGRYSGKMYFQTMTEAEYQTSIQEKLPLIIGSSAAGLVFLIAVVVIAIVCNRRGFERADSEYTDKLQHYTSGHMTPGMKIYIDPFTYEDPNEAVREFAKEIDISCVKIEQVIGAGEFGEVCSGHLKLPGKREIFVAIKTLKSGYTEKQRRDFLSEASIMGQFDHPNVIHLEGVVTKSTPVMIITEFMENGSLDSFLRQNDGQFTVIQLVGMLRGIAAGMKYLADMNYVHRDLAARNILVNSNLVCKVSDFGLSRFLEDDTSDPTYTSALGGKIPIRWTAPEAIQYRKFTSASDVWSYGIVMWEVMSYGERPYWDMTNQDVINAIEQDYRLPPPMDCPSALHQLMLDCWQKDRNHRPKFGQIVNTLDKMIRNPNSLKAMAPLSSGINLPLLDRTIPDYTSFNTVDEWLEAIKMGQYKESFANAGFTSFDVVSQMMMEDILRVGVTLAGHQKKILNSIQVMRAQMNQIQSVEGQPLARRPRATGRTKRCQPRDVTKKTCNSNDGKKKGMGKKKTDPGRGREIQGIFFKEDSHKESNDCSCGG

[2] = target: T2, Ephrin type-B receptor 3 (Homo sapiens) (UniProt P54753); settings: at 0.1 µM
T2 sequence (whole entry): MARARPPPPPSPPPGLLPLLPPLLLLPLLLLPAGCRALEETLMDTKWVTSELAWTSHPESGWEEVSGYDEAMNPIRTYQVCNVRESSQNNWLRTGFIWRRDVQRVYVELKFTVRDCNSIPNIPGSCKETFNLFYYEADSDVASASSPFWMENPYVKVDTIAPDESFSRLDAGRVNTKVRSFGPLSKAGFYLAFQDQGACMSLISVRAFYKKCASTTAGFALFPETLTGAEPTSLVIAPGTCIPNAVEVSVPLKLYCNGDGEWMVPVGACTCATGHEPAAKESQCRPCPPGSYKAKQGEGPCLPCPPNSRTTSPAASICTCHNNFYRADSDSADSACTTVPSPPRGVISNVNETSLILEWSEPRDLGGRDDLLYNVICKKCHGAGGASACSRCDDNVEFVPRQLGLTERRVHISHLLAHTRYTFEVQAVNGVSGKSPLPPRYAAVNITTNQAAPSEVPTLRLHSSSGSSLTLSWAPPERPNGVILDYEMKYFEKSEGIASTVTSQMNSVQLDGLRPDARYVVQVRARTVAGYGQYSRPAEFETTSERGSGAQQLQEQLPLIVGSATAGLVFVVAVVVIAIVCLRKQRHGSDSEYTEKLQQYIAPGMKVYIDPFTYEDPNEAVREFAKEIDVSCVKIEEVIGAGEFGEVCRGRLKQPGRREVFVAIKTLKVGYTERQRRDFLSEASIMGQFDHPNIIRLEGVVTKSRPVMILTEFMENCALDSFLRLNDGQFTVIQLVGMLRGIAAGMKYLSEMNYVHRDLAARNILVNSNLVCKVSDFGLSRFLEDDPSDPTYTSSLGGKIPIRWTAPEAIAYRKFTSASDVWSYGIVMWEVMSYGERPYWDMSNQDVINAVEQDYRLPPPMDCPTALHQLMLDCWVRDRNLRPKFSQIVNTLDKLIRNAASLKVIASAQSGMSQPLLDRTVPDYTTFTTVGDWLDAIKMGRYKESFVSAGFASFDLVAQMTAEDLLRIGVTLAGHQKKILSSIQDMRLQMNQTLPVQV

[3] = target: T2, Ephrin type-B receptor 3 (Homo sapiens); settings: at 1 µM
[4] = target: T3, Ephrin type-B receptor 4 (Homo sapiens) (UniProt P54760); settings: at 0.1 µM
T3 sequence (whole entry): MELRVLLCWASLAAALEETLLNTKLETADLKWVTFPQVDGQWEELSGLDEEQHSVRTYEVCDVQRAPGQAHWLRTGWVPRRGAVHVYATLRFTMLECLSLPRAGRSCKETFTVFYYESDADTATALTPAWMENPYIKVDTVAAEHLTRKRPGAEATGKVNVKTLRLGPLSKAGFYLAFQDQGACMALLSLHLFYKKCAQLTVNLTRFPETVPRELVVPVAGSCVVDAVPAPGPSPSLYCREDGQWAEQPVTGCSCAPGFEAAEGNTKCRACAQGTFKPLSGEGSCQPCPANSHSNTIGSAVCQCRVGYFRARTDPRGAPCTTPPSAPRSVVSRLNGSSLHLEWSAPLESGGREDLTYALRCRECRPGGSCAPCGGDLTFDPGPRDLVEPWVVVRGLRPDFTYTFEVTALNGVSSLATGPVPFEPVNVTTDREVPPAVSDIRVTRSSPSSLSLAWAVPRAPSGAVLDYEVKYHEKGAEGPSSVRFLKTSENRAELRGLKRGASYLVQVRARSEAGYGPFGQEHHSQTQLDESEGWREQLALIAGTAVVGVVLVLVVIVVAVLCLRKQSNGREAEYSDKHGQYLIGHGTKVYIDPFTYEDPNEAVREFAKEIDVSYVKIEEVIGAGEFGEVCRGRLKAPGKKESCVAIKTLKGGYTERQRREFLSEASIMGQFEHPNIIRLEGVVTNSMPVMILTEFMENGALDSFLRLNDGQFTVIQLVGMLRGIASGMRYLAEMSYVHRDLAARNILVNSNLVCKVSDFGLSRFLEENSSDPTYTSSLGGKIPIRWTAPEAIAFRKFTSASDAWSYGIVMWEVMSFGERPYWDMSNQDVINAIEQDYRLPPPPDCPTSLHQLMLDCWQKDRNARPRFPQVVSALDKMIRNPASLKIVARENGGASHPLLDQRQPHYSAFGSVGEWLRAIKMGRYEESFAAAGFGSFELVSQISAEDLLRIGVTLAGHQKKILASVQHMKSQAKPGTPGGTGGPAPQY

[5] = target: T3, Ephrin type-B receptor 4 (Homo sapiens); settings: at 1 µM
[6] = target: Receptor tyrosine-protein kinase erbB-2 (Homo sapiens) (UniProt P04626); settings: at 0.1 µM
Receptor tyrosine-protein kinase erbB-2 (Homo sapiens), sequence (P04626 whole entry): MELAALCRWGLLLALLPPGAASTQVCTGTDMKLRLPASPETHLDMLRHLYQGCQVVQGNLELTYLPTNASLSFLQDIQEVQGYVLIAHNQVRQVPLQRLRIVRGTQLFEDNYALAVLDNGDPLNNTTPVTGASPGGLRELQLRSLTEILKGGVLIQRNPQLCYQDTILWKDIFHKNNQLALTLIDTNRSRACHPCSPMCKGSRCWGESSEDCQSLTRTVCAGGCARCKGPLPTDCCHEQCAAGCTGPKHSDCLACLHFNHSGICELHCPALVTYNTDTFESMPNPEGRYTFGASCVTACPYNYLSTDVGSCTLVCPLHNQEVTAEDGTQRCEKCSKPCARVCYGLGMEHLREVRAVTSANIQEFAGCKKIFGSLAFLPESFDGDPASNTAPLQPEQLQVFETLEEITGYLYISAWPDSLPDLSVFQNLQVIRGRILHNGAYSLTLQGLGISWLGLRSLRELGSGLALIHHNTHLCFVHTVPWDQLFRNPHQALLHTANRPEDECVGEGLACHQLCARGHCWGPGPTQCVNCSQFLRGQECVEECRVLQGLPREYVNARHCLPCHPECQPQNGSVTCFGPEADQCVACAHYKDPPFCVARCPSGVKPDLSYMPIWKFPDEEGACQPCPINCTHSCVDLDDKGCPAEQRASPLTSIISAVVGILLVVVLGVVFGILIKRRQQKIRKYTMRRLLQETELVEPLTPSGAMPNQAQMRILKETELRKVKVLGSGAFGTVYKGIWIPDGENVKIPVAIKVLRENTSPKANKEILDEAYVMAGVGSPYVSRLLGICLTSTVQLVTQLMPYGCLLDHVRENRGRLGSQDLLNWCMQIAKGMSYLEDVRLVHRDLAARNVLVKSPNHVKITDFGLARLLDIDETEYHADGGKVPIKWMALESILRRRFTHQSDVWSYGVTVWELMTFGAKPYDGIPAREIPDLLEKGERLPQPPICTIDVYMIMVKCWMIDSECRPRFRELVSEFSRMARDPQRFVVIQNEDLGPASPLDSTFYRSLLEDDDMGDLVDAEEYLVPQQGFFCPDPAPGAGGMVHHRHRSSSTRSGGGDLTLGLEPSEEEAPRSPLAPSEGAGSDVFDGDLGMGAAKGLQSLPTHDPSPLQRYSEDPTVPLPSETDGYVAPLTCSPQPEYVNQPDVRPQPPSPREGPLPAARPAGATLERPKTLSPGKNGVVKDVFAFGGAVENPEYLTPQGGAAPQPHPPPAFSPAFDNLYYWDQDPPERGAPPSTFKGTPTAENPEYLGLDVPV

[7] = target: Receptor tyrosine-protein kinase erbB-2 (Homo sapiens) (UniProt P04626); settings: at 1 µM
[8] = target: Receptor tyrosine-protein kinase erbB-4 (Homo sapiens) (UniProt Q15303); settings: at 0.1 µM
Receptor tyrosine-protein kinase erbB-4 (Homo sapiens), sequence (Q15303 whole entry): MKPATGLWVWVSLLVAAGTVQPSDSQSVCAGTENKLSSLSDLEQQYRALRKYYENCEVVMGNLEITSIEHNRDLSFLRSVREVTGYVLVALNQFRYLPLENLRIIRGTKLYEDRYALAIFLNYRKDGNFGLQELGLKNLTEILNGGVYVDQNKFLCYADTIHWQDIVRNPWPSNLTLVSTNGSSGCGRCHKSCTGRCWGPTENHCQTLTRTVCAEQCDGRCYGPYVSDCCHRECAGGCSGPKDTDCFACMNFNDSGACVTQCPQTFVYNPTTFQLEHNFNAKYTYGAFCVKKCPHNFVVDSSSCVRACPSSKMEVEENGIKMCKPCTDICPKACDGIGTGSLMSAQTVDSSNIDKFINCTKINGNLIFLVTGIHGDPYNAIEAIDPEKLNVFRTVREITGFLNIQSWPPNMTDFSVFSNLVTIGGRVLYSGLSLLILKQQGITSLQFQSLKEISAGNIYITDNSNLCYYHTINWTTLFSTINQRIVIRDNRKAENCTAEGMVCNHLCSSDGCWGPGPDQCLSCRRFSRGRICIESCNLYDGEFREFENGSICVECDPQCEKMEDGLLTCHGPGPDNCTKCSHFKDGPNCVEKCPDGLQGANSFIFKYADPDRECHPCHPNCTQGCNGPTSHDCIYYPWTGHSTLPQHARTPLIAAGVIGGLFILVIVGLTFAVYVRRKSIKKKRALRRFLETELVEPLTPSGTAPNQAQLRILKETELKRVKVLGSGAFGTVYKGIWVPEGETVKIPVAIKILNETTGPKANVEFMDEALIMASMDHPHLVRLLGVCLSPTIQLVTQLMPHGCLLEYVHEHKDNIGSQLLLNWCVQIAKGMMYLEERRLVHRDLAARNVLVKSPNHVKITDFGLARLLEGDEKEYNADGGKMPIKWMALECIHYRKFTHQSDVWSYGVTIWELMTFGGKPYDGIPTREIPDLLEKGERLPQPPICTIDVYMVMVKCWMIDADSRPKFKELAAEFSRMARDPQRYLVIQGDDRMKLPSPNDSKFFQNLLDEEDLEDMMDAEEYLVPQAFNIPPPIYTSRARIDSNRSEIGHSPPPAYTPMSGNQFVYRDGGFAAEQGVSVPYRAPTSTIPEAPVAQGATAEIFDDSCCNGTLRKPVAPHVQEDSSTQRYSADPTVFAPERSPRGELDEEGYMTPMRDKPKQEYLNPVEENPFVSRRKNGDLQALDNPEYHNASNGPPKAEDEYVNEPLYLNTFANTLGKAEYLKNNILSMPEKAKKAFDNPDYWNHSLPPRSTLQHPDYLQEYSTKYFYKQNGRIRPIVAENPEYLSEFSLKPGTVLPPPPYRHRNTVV

[9] = target: Receptor tyrosine-protein kinase erbB-4 (Homo sapiens) (UniProt Q15303); settings: at 1 µM
[10] = target: Tyrosine-protein kinase Fer (Homo sapiens) (UniProt P16591); settings: at 0.1 µM;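 also: reported figures are averaged percent inhibition of FER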
Tyrosine-protein kinase Fer (Homo sapiens), sequence (P16591 whole entry, looked up): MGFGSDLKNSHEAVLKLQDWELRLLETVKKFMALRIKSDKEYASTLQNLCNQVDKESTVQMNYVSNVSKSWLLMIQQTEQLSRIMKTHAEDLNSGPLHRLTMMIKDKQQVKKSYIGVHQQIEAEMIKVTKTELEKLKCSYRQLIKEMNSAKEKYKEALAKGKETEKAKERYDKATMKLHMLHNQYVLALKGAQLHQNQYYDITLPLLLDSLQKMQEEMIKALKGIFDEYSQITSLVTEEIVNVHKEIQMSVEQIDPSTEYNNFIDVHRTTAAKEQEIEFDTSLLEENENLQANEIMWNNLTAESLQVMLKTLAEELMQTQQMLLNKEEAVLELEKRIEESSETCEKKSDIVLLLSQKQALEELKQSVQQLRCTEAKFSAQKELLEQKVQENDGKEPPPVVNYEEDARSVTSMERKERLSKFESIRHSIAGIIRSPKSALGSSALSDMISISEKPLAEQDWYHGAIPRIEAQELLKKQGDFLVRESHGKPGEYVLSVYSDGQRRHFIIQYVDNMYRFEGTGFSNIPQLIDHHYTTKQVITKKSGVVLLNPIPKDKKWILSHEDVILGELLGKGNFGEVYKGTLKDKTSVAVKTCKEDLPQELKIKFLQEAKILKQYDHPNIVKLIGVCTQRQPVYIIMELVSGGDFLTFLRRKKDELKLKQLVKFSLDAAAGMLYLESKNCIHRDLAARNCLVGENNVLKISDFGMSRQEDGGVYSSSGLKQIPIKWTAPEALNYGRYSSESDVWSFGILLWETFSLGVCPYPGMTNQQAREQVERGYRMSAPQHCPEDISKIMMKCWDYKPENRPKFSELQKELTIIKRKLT

Row | SMILES | inhibition [1] | inhibition [2] | inhibition [3] | inhibition [4] | inhibition [5] | inhibition [6] | inhibition [7] | inhibition [8] | inhibition [9] | inhibition [10]
1 | NC(=O)c1ccc(-c2nc(-c3ccccn3)c(-c3ccc4c(c3)OCO4)[nH]2)cc1 | 6.48% | 4.63% | 1.89% | 3.74% | 1.95% | 2.99% | 0.42% | 7.53% | 11.4% | 1.79%
2 | O=C1NC(=O)C(c2ccccc2Cl)=C1Nc1cccc(O)c1 | 7.6% | 4.32% | 1.16% | 1.29% | 3.19% | 0.64% | -0.2% | 8.95% | 8.95% | 4.57%
3 | CC1=C(C(=O)Nc2ccc3[nH]ncc3c2)C(c2ccc(Cl)c(Cl)c2)CC(=O)N1 (stereo not drawn) | 12.5% | 3.28% | 2.88% | 1.18% | 1.59% | 0.3% | 0.63% | 8.29% | 17.8% | 1.45%
4 | Fc1cccc(COc2ccc(Nc3ncnc4sc(-c5cccs5)cc34)cc2Cl)c1 | 2.33% | 0.38% | 2.19% | 1.37% | 1.29% | 1.07% | 3.46% | 5.25% | 31.8% | 5.4%
5 | Nc1nc(-c2ccc3c(c2)C(=Cc2cc(Br)c(O)c(Br)c2)C(=O)N3)cs1 | -1.17% | -1.61% | -4.71% | -0.3% | -2.45% | -4.27% | 2.84% | -6.34% | -0.4% | 5.18%
6 | Nc1nc(-c2ccccn2)c(-c2ccc3ncccc3n2)s1 | 3.51% | 2.99% | 3.23% | 2.74% | 0.44% | 1.34% | 4.11% | 7.11% | 8.52% | 0.93%
7 | CCc1cccc(NC(=O)Nc2ccc(Oc3ccc4nc(NC(=O)OC)[nH]c4c3)cc2)c1 | 63% | 6.29% | 3.66% | 15.7% | 27.5% | 0.27% | 7% | 9.67% | 15.3% | 3.85%
8 | CS(=O)(=O)CCNCc1ccc(-c2ccc3ncnc(Nc4ccc(OCc5cccc(F)c5)c(C(F)(F)F)c4)c3c2)o1 | 4.49% | 6.25% | 3.96% | 2.87% | 0.47% | 3.41% | 7.46% | 8.49% | 16.9% | 4.27%
9 | CC(=O)Nc1cccc(C#Cc2cncnc2Nc2ccc(OCc3cccc(F)c3)c(Cl)c2)n1 | 4.49% | -4.13% | -1.83% | -0.8% | 0.82% | 1.84% | 0.35% | 18.5% | 62.8% | -0.09%
10 | CS(=O)(=O)Nc1ccc(N/C=C2\C(=O)Nc3ccccc32)cc1 | 0.55% | -5.53% | -3.88% | 0.19% | -0.64% | -3.57% | -1.76% | – | -9.44% | 1.8%
11 | CS(=O)(=O)CCN(CC#N)Cc1ccc(-c2ccc3ncnc(Nc4ccc(OCc5cccc(F)c5)c(Cl)c4)c3c2)o1 | 4.79% | -1.45% | -0.8% | -2.59% | -3.31% | 12.4% | 66.7% | 33.6% | 73.8% | -0.11%
12 | NS(=O)(=O)c1cccc(-c2ccc3c(NC(=O)C4CC4)n[nH]c3c2)c1 | -0.57% | -3.25% | -3.05% | -1.93% | -1.01% | -3.46% | -5.29% | -3.96% | -3.93% | 1.7%
13 | CN1CCC(C(=O)Nc2n[nH]c3nnc(-c4ccccc4)cc23)CC1 | 3.41% | 6.23% | 4.08% | 2.18% | 1.12% | 5.08% | 14.2% | 17.7% | 24.2% | 3.91%
14 | CCn1c(-c2nonc2N)nc2ccncc21 | – | 2.91% | -1.68% | -0.26% | 0.27% | 0.8% | -4.21% | 7.5% | 9.71% | 2.5%
15 | COc1cc2c(cc1Nc1nc(N3CCc4ccccc43)c3cc[nH]c3n1)N(C(=O)CN(C)C)CC2 | 9.31% | 2.82% | 0.49% | 1% | 0.73% | 1.22% | -0.36% | 6.72% | 6.14% | 66.2%
16 | COc1cc2ncn(-c3cc(O[C@H](C)c4ccccc4Cl)c(C(N)=O)s3)c2cc1OC | 21.9% | 3.78% | 5.92% | 4.27% | 7.03% | 2.23% | 7.82% | 7.95% | 14% | 4.62%
17 | COc1ccc(-c2coc3ncnc(N)c23)cc1 | 7.88% | 6.18% | 5.65% | 2.3% | 3.43% | 0.31% | -4.24% | 9.06% | 15.5% | 6.86%
